Source: PubChem
ADAM17 inh – ADAM17 inhibition, QFRET primary screen. inhibition, % at 6.95 µM. 0.83% of 370,000 active. P78536. recombinant ADAM17, EDANS/DABCYL FRET peptide cleavage. AID 720648;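 active = inhibition above the mean of compounds lying between control limits plus 3 SD, set per campaign, cut at about 8.5% in these data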
ADAM10 inh – inhibits human ADAM10 | recombinant ADAM10, EDANS/DABCYL FRET peptide cleavage, 3 h | inhibition, % at 7 µM | 0.62% of 370,000 active | AID 720582;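 active = inhibition above a per-campaign cutoff equal to the mean of compounds falling between control-based bounds plus 3 SD, cut at about 20% in these data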
KLK7 zymogen act – proKLK7 (human) activation, primary screen | AID 652039 | 0.9% of 370,000 active | activation, % at 7 µM | purified proKLK7, EDANS-DABCYL substrate fluorescence; 100% is mature enzyme control, 0% vehicle;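 active = activation above the mean of all tested compounds plus 3 SD, computed per campaign excluding outliers beyond control limits, cut at about 13% in these data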
PLC-beta3 inh – inhibitors of human phospholipase C beta3. Q01970. Purified PLC-beta3, fluorogenic substrate, fluorescence. inhibition, % at 12.2 µM. 0.18% of 370,000 active. AID 720704; in the data active = inhibition above about 11%
PLCg1 inh – blocks human PLC-gamma1 enzyme activity | purified PLC-gamma1, fluorogenic substrate, fluorescence | inhibition, % at 12.2 µM | 0.84% of 370,000 active | AID 720700 | P19174
PLCg1 ctr – PLC-gamma1 inhibition, counter-screen for PLC-beta3 hits; shares compounds with PLCg1 inh; purified PLC-gamma1, fluorogenic substrate, fluorescence; inhibition, % at 12.3 µM; 3.1% of 3,300 active
PLCb3 confirm – human PLC-beta3 inhibition, confirmation; shares compounds with PLCg1 inh; purified PLC-beta3, fluorogenic substrate fluorescence; inhibition, % at 12.3 µM; 1% of 3,300 active; in the data active = inhibition above about 11%
Large screens that a line does not name were inactive (follow-up assays come after a bar, where shown); ! = not confirmed by another sample. This is a sample that favours compounds with a hit; in the whole collection about 2.9% have one here. Cut-off read from the data, not from the text of the source, unless noted: active = inhibition above about 9.5%; inactive = the rest.

COc1ccc(OC)c(NC(=O)CCn2ccnc2)c1	none
COc1cc2c(cc1OC)C(c1ccccc1)CC2=O (stereo not drawn)	none
CCOC(=O)c1c(S(=O)(=O)Nc2ccccc2OCC)c(C)n(C)c1C	none
CC(C)N(C(=O)[C@H]1C[C@H](CC(=O)NCCN2CCOCC2)C(=O)N2CCc3c([nH]c4ccc(Cl)cc34)[C@]12C)C(C)C	PLCg1 inh 9.9 | PLCg1 ctr inactive | PLCb3 confirm inactive
COc1ccc(OC)c(NC(=O)COC(=O)CC2CCCCC2)c1	none
C/C(=N\NC(=O)CSc1nnc(C)s1)c1ccc(O)cc1	PLCg1 inh 9.9 | PLCg1 ctr inactive | PLCb3 confirm inactive
COC(=O)c1cc(S(=O)(=O)N2CCN(c3ccccc3Cl)CC2)cn1C	none
Cc1ccccc1NC(=O)CSc1nnc(-c2cc(-c3ccccc3)n[nH]2)n1N	none
N#Cc1c(NC(=O)C2CC(c3ccccc3Cl)=NO2)sc2c1CCC2 (stereo not drawn)	none
CC[C@@]1(C(=O)OC)N[C@H](CN(C)S(=O)(=O)c2ccccc2)[C@@H]2C(=O)N(C)C(=O)[C@@H]21	none
Cc1cc(C)cc(NC(=O)OC2CC3CC2[C@H]2CCCCN2[C@H]3Cc2ccccc2)c1 (stereo partly drawn)	none
O=c1c2ccccc2[nH]c(=S)n1CCN1CCN(Cc2ccccc2)CC1	PLCg1 inh 10.6 | PLCg1 ctr inactive | PLCb3 confirm inactive
Cc1ccc(S(=O)(=O)N2CCN(C(=O)CCC(=O)NCc3cccc(C(F)(F)F)c3)CC2)cc1	none
CCOC(=O)C(C)C1(O)c2ccccc2-c2ncccc21 (stereo not drawn)	PLCg1 inh 12 | PLCg1 ctr inactive | PLCb3 confirm inactive
O=C(CNC(=O)c1cccc(F)c1)OCC(=O)N1CCCc2ccccc21	PLCg1 inh 12 | PLCg1 ctr inactive | PLCb3 confirm inactive
CC12c3ccccc3C(c3ccccc31)C1C(=O)N(c3cccnc3)C(=O)C12 (stereo not drawn)	PLCg1 inh 12 | PLCg1 ctr inactive | PLCb3 confirm inactive
Cc1cc(C(=O)N/N=C/c2cccnc2)n[nH]1	PLCg1 inh 10.4 | PLCg1 ctr inactive | PLCb3 confirm inactive
O=C(Cc1ccccc1F)Nc1nnc(-c2cccnc2)s1	none
CN(C)S(=O)(=O)c1ccc(NC(=O)c2cc3ccccc3o2)cc1	none
CCCN(CC1CC1)C(=O)c1oc(=O)c2ccccc2c1-c1ccc(C)cc1	none
Cc1ccccc1C(=O)NC1CCCCN(C(C)C)C1=O (stereo not drawn)	none
CCOc1ccccc1NC(=O)COc1ccc2ccc(=O)oc2c1	none
CN(CC(=O)Nc1ccc(Cl)c(C(F)(F)F)c1)C(=O)Cc1n[nH]c(=O)c2ccccc12	PLCg1 inh 10 | PLCg1 ctr inactive | PLCb3 confirm inactive
COc1ccc(S(=O)(=O)N2CCN(CCOc3ccc(Br)cc3)CC2)cc1OC	PLCg1 inh 11 | PLCg1 ctr inactive | PLCb3 confirm inactive
C[C@H](O)[C@@H]1CN2CCc3c([nH]c4ccccc34)[C@@H]2C[C@@H]1N(C)CC1CCCCC1	none
CCOc1ccc(CCNC(=O)COC(=O)c2oc3ccccc3c2COC)cc1OCC	PLCg1 inh 14 | PLCg1 ctr inactive | PLCb3 confirm inactive
CCc1nc2c(OC)cccn2c1N(C)C(=O)c1ccccc1F	none
COCCN(Cc1ccccc1)C(=S)Nc1ccc(Cl)cc1	PLCg1 inh 12.7 | PLCg1 ctr inactive | PLCb3 confirm inactive
CC1CCCC(C)N1C(=O)COC(=O)c1ccc(O)cc1 (stereo not drawn)	PLCg1 inh 19.6 | PLCg1 ctr inactive | PLCb3 confirm inactive
CN1CC=C(c2ccccc2)N(c2ccccc2)C1=O	PLC-beta3 inh 11.8 | PLCg1 ctr inactive | PLCb3 confirm inactive
O=C(CCCN1C(=O)/C(=C\c2ccco2)SC1=S)Nc1ccc(O)cc1C(=O)O	PLCg1 inh 9.6 | PLCg1 ctr inactive | PLCb3 confirm inactive
CC1CCN(C(=O)c2ccc3c(c2NCCO)C(=O)c2ccccc2C3=O)CC1	PLC-beta3 inh 15, PLCg1 inh 10 | PLCg1 ctr inactive | PLCb3 confirm inactive
